Screening data: PubChem, National Center for Advancing Translational Sciences (NCATS)
In the library only some 9.2% were active in any assay of this set; here they are far more common.
ELG1 repair inh = qHTS screen for small molecules that inhibit ELG1-dependent DNA repair in human embryonic kidney (HEK293T) cells expressing luciferase-tagged ELG1; HEK293T ELG1-luciferase reporter, luminescence, 16 h; DNA damage induced by 5-fluorouridine; Potency, µM (titrated, usually from 46.1 µM), for the others: at the top dose activity change, negative = inhibition, most hits filed as inhibitors; 330,000 tested, 2.3% active; AID 504467, 2011; also: % is scaled to controls: 0 for no effect and ±100 for the full control effect; nearly all actives have a fitted effect of over 55% in size
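Reporter activity after DNA damage by 5-fluorouridine is monitored. Compound-treated cells incubate 16 hr at 37 °C, then ONE-Glo is added for 30 min before luminescence reading.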
NPC1 promoter act = qHTS Assay for NPC1 Promoter Activators | AID 485313, 2010 | Huh7 NPC1 promoter luciferase reporter, 24 h | Potency, µM (highest dose often 9.22 µM), inactives show top-dose activation, most hits filed as activators | 320,000 tested, 2.4% active; also: % of control where 0% means no effect; nearly all actives have a fitted effect of over 60% in size
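In 1536-well qHTS, Huh7 cells harboring an NPC1 promoter–luciferase construct received compound for 24 h; activation was quantified by luminescence following luciferase reagent addition.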
ELG1 genotox = qHTS screen for small molecules that induce genotoxicity in human embryonic kidney (HEK293T) cells expressing luciferase-tagged ELG1. Potency, µM (titrated, usually from 46 µM), for inactives: at the highest dose activity change, positive = activation, usual class: activators. HEK293T ELG1-luciferase reporter, luminescence, 16 h. AID 504466, 2011. 330,000 tested, 1.3% active; also: % of control where 0% means no effect; nearly all actives have a fitted effect of over 60% in size
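Luminescence read-out: rising ELG1-luciferase signal, reflecting elevated ELG1 protein under genetic stress, flags genotoxic compounds. Cells were treated for 16 hr at 37 °C before ONE-Glo detection.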
Rab9 prom act = qHTS Assay for Rab9 Promoter Activators; Huh7 Rab9 promoter-luciferase reporter, luminescence, 24 h; Potency, µM (highest dose often 9.22 µM), for the others: at the top dose activation, negative = inhibition, most hits filed as activators; 320,000 tested, 2.8% active; AID 485297, 2010; also: % of control where 0% means no effect; nearly all actives have a fitted effect of over 60% in size
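Huh7 cells stably carrying Rab9 promoter–luciferase reporter, plated 1500 cells/well, compound added after 2 h and incubated 24 h at 37 °C; luciferase luminescence then read after 10 min with detection reagent.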
SMN2 splice up = qHTS Assay for Enhancers of SMN2 Splice Variant Expression. 210,000 tested, 2.8% active. AID 1458, 2008. Potency, µM (doses to about 46.1 µM), inactives show at the highest dose activity change, positive = activation, actives largely listed as activators. HEK293 SMN2-luciferase splicing reporter, luminescence, 30-36 h; also: % of control where 0% means no effect; nearly all actives have a fitted effect of over 55% in size
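qHTS luciferase splicing reporter: luminescence rises when SMN2 exon 7 is included in transfected HEK293 cells. Compound exposure lasted 30-36 h at 37C, with 4.5 mM final sodium butyrate as control, followed by a ONE-Glo read.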
FLuc modulator = qHTS profiling assay for firefly luciferase inhibitor/activator using purifed enzyme and Km concentrations of substrates (counterscreen for miR-21 project); 360,000 tested, 6.9% active; purified FLuc, Km substrates, luminescence inhibition; Luciferin 4-monooxygenase (Photinus pyralis), P08659; Potency, µM (top dose mostly 57.5 µM), for the others: at the top dose activity change, negative = inhibition, hits mostly inhibitors;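 also: plate controls were vehicle for no effect and reference inhibitor for full effect; nearly all actives have a fitted effect of over 55% in size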
Target sequence (P08659 whole entry, looked up): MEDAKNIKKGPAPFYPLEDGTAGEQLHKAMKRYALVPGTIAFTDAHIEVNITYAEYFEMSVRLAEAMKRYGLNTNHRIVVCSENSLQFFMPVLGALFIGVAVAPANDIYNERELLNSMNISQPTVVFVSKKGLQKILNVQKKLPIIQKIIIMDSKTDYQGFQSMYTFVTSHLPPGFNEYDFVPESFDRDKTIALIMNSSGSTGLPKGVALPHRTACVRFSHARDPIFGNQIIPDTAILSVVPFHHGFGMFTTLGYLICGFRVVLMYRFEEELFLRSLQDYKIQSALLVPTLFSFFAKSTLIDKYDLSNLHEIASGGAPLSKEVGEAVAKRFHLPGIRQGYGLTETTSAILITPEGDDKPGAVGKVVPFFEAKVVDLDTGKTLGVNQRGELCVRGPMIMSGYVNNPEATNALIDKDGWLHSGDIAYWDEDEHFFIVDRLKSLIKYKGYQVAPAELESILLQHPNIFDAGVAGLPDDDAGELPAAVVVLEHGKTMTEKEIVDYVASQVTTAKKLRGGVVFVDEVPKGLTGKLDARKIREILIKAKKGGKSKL
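Purified P. pyralis luciferase, 10 nM final, with Km-level 10 uM D-luciferin and 10 uM ATP in 50 mM Tris acetate pH 7.5, 10 mM Mg acetate, 0.01% Tween-20, 0.05% BSA; 6-point qHTS titration about 60 µM downward; luminescence read.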
Numbers without * were called inactive; u = inconclusive; x = no result given; [ ] = remark or other dose. Calls follow the shape of the dose curve; as a rule, active = well fitted curve in the direction sought with a large enough effect; inconclusive = small, poorly fitted or top-dose-only effect, or another doubt; inactive = no such curve, though single readings can be large; an effect the other way counts as inactive or inconclusive. Potency is read from the fitted curve at half-maximal effect.

SMILES	ELG1 repair inh	NPC1 promoter act	ELG1 genotox	Rab9 prom act	SMN2 splice up	FLuc modulator
CC(=O)C1CCC2C3CC(C)C4=CC(=O)CC[C@@]4(C)C3C(O)C[C@@]12C (some centres not stated)	x	x	x	x	-15.2%	x
Cc1ccc(C(=O)CSc2ccc(-c3ccncc3)nn2)cc1	u	-12.7%	-7.0%	-10.3%	-9.7%	-3.0%
COc1ccc(C(=O)Nc2nc(C)c(C)s2)cc1OC	u	u	u	u	u	13.5µM*
Cc1ccc2nc(-c3ccc(N4C(=N)SC5CS(=O)(=O)CC54)cc3)sc2c1 (configuration not stated)	u	u	u	2.82µM*	x	8.49µM*
O=C(NCCc1ccc(Cl)cc1)c1ccc2nccnc2c1	u	2.24µM*	15.8%	3.98µM*	x	10.7µM*
Nc1nnc(/C=C/c2ccccc2Cl)s1	u	u	u	3.55µM*	x	6.75µM*
Cc1ccccc1C(=O)Nc1cccc(-c2ccc3nncn3n2)c1	u	-2.5%	0.1%	15.4%	9.2%	-15.2%
O=C(Nc1ccc(N2CCN(Cc3ccccc3)CC2)cc1)c1ncn[nH]1	0.9%	-1.4%	-2.1%	2.3%	-17.4%	-11.8%
COc1ccc(Br)cc1C(=O)CCC(=O)OCC(=O)Nc1cc(C(N)=O)cc(C(N)=O)c1	8.5%	-1.9%	0.8%	-4.1%	x	-0.3%
COc1ccc(NC(=O)Nc2ccccc2F)c(C)c1	u	24.0%	6.5%	u	x	-9.3%
COc1ccccc1CN1CCC(CNC(=O)c2cnn(-c3ccc(Cl)cc3)c2C2CCN(C(=O)OC(C)(C)C)CC2)CC1	x	x	x	x	x	-1.2%
CCOc1ccc(N2CC(NC(=O)/C=C\c3ccc4c(c3)OCO4)CC2=O)cc1 (configuration not stated)	x	x	x	x	x	-1.5%
CN(C)c1ccc(/C=C2\SC(N3CCCCC3)=NC2=O)cc1	u	u	u	20.4%	x	0.536µM*
Cc1ccc(-c2ocnc2C(=O)Nc2ccccc2NC(=O)c2ccccn2)cc1	-19.2%	-0.1%	-18.7%	1.4%	x	15.1µM*
c1coc(-c2nnc(-c3cccs3)o2)c1	u	u	u	u	11.2µM*	u
COc1cccc(NC(=O)CCC(=O)Nc2cccc(OC)c2)c1	2.7%	1.9%	2.3%	6.2%	-14.3%	-0.6%
O=C(Nc1nc2c(F)c(F)c(F)cc2s1)c1ccco1	u	2.24µM*	u	2.51µM*	x	6.01µM*
C1COC1	x	x	x	x	-3.9%	x
CCCCNc1nc2cccnc2s1	u	u	12.2%	25.3%	x	u
Cc1cccc(C)c1N=Cc1c(O)n(-c2nccs2)c(=O)c2ccccc12	u	0.5%	-5.2%	-10.2%	-4.6%	-0.1%
O=C(Nc1cccc(S(=O)(=O)N2CCOCC2)c1)c1cc(=O)[nH]c2ccccc12	0.0%	x	-0.2%	x	x	x
Cc1ccc(C(=O)NCCSc2ccc(Cl)cc2)cc1S(=O)(=O)Nc1ccccc1	20.6µM*	-9.0%	1.8%	-4.7%	-28.9%	0.5%
Cn1cc(/C=N/NC(=O)c2cccc([N+](=O)[O-])c2)c2ccccc21	u	7.0%	u	-10.1%	2.1%	-2.1%
COc1ccc2c(c1)[N+](=O)C(/C(C)=N/NC(N)=S)=C(C)[N+]2=O	x	x	x	x	-0.7%[9.22 µM]	x
COc1cccc(/C=N/NC(=O)c2ccccc2NC(=O)c2ccco2)c1OC	9.8%	0.1%	-2.2%	-2.7%	x	10.7µM*
Oc1ccc2ccccc2c1N=Nc1ccccn1	u	u	0.7%	-26.9%	-78.6%	15.1µM*
CCCCSc1nnc(CSc2ncccn2)n1C	8.2%	-5.0%	2.1%	-7.3%	-19.2%	7.2%
